Lmaj promast = Leishmania major promastigote growth inhibition. inhibition, % at 10 µM. actives 9% (n = 200,000). Leishmania major promastigotes, resazurin fluorescence viability. AID 1063; in the data active = inhibition above about 50%;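 also: promastigotes grown with compound for 44 hours at 28 °C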
Insulin prom inh = TRM-6 insulin promoter activity inhibition. TRM-6 cells (human fetal islet line), insulin promoter-eGFP reporter, imaging; reporter expression induced with tamoxifen. inhibition, % at 2 µM. actives 0.9% (n = 130,000);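 active = inhibition above the mean plus 3 SD, with well images judged a real hit on visual review, cut at about 60% in these data, passing the limit was not always enough; inconclusive = inhibition over the cutoff but images rejected on review; inactive = inhibition not above the cutoff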
Ins promoter up = MIN6 insulin promoter up-regulation; MIN6 insulin promoter-GFP reporter, high-content imaging; hits give high values; z-score at 5 µM; actives 0.3% (n = 190,000); AID 1625;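 active = z-score above 3 at 5 µM with at least 500 cells counted in the well; inconclusive = wells under 500 cells, flagged as cytotoxic or low count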
WT yeast gro inh = growth inhibition of WT yeast, mitochondrial fusion screen; mitochondrial fusion phenotypic screen, WT strain; inhibition, % at 10 µM; actives 2.1% (n = 190,000); in the data active = inhibition above about 58%; tested in S. cerevisiae
Autophagy HCS = alters autophagy in cells; MEF GFP-LC3 puncta imaging; test concentration mostly 10 µM; calls only at 10 µM (by protocol); actives 0.98% (n = 190,000); AID 463193;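 active = percentage of spot-positive cells more than 3 SD above its plate mean, without a fluorescence outlier flag or 80% toxicity; inconclusive = no clear call, values can overlap the other calls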;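 also: spot-positive cell cutoff set from DMSO-treated cells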
An asterisk follows results filed as active; i = inactive; ? = inconclusive; / = no result shown; + = active, no number. The list is not random: actives were taken first. Their share in the collection is about 11%.

SMILES | Lmaj promast | Insulin prom inh | Ins promoter up | WT yeast gro inh | Autophagy HCS
C/C(=N\O)c1ccc2c3c([nH]c2c1)CCCC3 | 9.7 | / | 1.49 | 73.8* | i
CC(=O)Nc1ccc(SCC(=O)c2cc(C)n(CC(F)(F)F)c2C)cc1 | 61.4* | / | / | 7.3 | i
CC(C)Cn1c(N)c(C(=O)CSc2nc3ccccc3c(=O)n2CCCN2CCOCC2)c(=O)n(C)c1=O | 19.7 | / | -1.16 | -5.4 | +
COC(=O)c1ccc(Cl)c(NC(=O)CN(c2ccccc2)S(=O)(=O)c2ccc(OC)cc2)c1 | 15.9 | / | -0.76 | 24.6 | i
CC(Sc1cnccn1)C(=O)O (centres undefined) | -1.2 | 55.6 | / | -9.9 | i
O=C(Nc1nc(-c2ccc3c(c2)OCCO3)cs1)c1ccc(S(=O)(=O)N2CCCCC2)cc1 | 85.5* | 15.2 | -2.53 | 21.1 | i
Cc1nc2ccccn2c1C(=O)N/N=C/c1ccc([N+](=O)[O-])o1 | 100.0* | -76.9 | -1.4 | -5.0 | i
O=[N+]([O-])c1ccccc1CNC(Cc1ccccc1)c1ccccc1 (centres undefined) | 90.4* | 29.0 | 0.21 | 38.7 | i
O=C1CC(c2ccccc2)CC2=C1C(c1ccccn1)Nc1ccccc1N2 (centres undefined) | 19.5 | 11.4 | 0.21 | -0.2 | i
COc1ccc(-n2c(COc3cccc4cccnc34)nnc2SCC(=O)O)cc1 | -5.7 | / | 0.37 | 4.5 | i
CCOc1ccc(NCc2nc3ccccc3n2CCOc2ccccc2)cc1 | 72.3* | 10.3 | -0.43 | 32.5 | i
COc1ccc(CC(=O)OCC(=O)NCc2ccccc2Cl)cc1OC | -8.7 | 54.5 | 0.01 | -3.0 | i
OC(c1ccccc1)(c1ccc(F)cc1)C(c1ccccc1)N1CCOCC1 (centres undefined) | 12.3 | 2.8 | 0.2 | 12.4 | i
COc1cc(Br)cc(/C=N/NC(=O)Cc2ccc(C(F)(F)F)cc2[N+](=O)[O-])c1O | 72.5* | / | 0.27 | -4.3 | i
Nc1nc(N)c(Cc2ccc(Cl)cc2Cl)c(N)n1 | 63.7* | -43.8 | -0.54 | -6.4 | i
CCC(=O)c1ccc(OCC(=O)Nc2nn3cnnc3s2)cc1 | -9.2 | 61.5 | 0.46 | -3.2 | i
COCCNC(=O)c1cnn2c(C(F)F)cc(-c3ccc(C)cc3)nc12 | 18.6 | -35.0 | -0.96 | -6.7 | i
CC(=O)N1CSCC1C(=O)NNS(=O)(=O)c1cccc(C(F)(F)F)c1 (centres undefined) | / | / | -0.3 | / | /
CC(C)CCN1CCN(Cc2nc(-c3ccccc3)cs2)CC1CCO (centres undefined) | 84.9* | / | 0.44 | 5.6 | i
O=C(COC(=O)c1ccc([N+](=O)[O-])o1)Nc1cccc(S(=O)(=O)N2CCCCC2)c1 | -9.0 | / | 0.01 | 0.2 | i
Cn1c(=O)c2c(nc(SCC(=O)N3c4ccccc4CCc4ccccc43)n2C)n(C)c1=O | 51.8* | / | 0.77 | 5.1 | i
O=C(CS(=O)(=O)Cc1ccccc1)Nc1ccc(S(=O)(=O)N2CCOCC2)cc1 | -4.2 | 39.4 | -0.21 | -2.7 | i
COc1ccc(-c2cc3nc(-c4ccccc4)cc(N4CCCC(O)C4)n3n2)cc1 (centres undefined) | 32.0 | / | -0.79 | 68.2* | i
CC1=CC(C)(C)N2C(=O)C3(C(C#N)=C(N)Oc4cc(O)ccc43)c3c(C)c(C)cc1c32 (centres undefined) | 53.7* | -41.9 | -0.53 | 6.9 | i
COc1ccc(C(c2nnnn2CC2CCCO2)N2CCN(c3ccc(F)cc3)CC2)cc1 (centres undefined) | 6.7 | / | -0.29 | 7.6 | i
SMILES | Lmaj promast | Insulin prom inh | Ins promoter up | WT yeast gro inh | Autophagy HCS
CCN(CC)CCNC(=O)CCCNC(=O)Cn1cnc2sc(C)c(C)c2c1=O | 4.5 | -35.7 | / | 2.0 | i
CCNCCNc1ccc(Cl)cc1[N+](=O)[O-] | 59.6* | 4.5 | / | / | i
O=C(CSc1nnc(-c2ccccc2)c(-c2ccccc2)n1)Nc1ccc(Br)cn1 | 66.3* | / | / | 30.2 | i
CCCCOc1ccc(C(=O)CCN2CCOCC2)cc1 | 75.8* | 8.3 | 0.1 | 25.4 | i
Cc1ccccc1C(=O)N/N=C1\SCC(=O)N1Cc1ccco1 | -3.1 | 48.1 | 0.76 | -5.1 | i
O=C(Nc1ccccc1)N1N=C(c2ccc(F)cc2)CC1c1ccc(F)cc1 (centres undefined) | 92.3* | 62.1 | -1.27 | 45.8 | i
O=C1CN(c2nc(-c3ccccc3)c3cc(Cl)ccc3n2)c2ccccc2N1 | -1.4 | / | 0.57 | -18.6 | +
Cc1sc2ncnc(N/N=C/c3ccccc3O)c2c1C | 99.6* | 57.9 | -2.02 | -9.5 | i
Cc1ccc(C2=NN3C(C(=O)c4ccccc4)Oc4ccccc4C3C2)cc1 (centres undefined) | 35.1 | 15.9 | -0.59 | 17.6 | i
NC1=C([N+](=O)[O-])C(c2ccc(F)cc2)C2=C(CCCC2=O)O1 (centres undefined) | -5.7 | -34.6 | 0.77 | -12.9 | i
Cc1cc(S(=O)(=O)N2CCN(c3ccccc3C)CC2)ccc1F | -2.5 | -13.3 | -0.02 | 61.2* | i
CCOc1cc(/C=N/n2c(C)nnc2C)ccc1O | / | / | -0.69 | / | /
COc1ccc(C(=O)NCC(=O)OCC(=O)N2CCc3ccccc32)cc1 | -1.8 | -50.0 | -0.11 | -7.9 | i
CCN(CC)c1ccc(/C=C/C(=O)C2C(=O)C=C(C)OC2=O)cc1 (centres undefined) | 6.0 | i | / | 23.5 | +
Cc1cccc(NC(=S)NNC(=O)c2ccc(O)cc2O)c1C | 71.3* | 7.1 | -0.35 | 2.0 | i
O=[N+]([O-])c1ccc(OCc2nnc(-c3ccccc3)o2)cc1 | 0.0 | / | 0.27 | -6.9 | i
Cc1ccc(C(=O)Nc2cc3ccccc3oc2=O)cc1 | -5.5 | / | 0.36 | 31.0 | i
c1ccc(OCCOCCN2CCc3ccccc3C2)cc1 | 98.0* | 17.9 | -0.35 | -10.6 | i
Cc1nc(-c2ccc(NS(C)(=O)=O)cc2)cs1 | 7.6 | 73.3* | / | -15.7 | i
COc1cc(C(Nc2ccccn2)c2ccc3ccc(C)nc3c2O)cc(OC)c1O (centres undefined) | 93.5* | / | -0.09 | / | i
CCN(CC)C(=O)Cn1cnc2ccccc2c1=O | -0.9 | -6.2 | / | -21.0 | i
CCCCOc1ccc(C2C(C(=O)c3ccc(C)o3)=C(O)C(=O)N2CC2CCCO2)cc1 (centres undefined) | 53.4* | -7.7 | 1.13 | 1.4 | i
O=C(Oc1c(CN2CCOCC2)cc(Cl)c2cccnc12)c1ccccc1 | 100.3* | -9.1 | / | -4.6 | i
CCOC(=O)c1ccc(NC(=O)CSc2nc3ncccc3[nH]2)cc1 | 62.5* | 10.5 | 0.04 | -13.5 | i
COc1ccc(NC(=O)CN(c2ccccc2)S(=O)(=O)N(C)C)cc1Cl | 9.1 | -78.6 | 1.9 | 11.5 | i
SMILES | Lmaj promast | Insulin prom inh | Ins promoter up | WT yeast gro inh | Autophagy HCS
Clc1ccc(CNC2CCCC2)cc1 | 37.0 | -5.7 | 0.05 | 8.3 | i
c1ccc2c(c1)oc1c(N3CCN(Cc4ccc5c(c4)OCO5)CC3)ncnc12 | 94.5* | -10.8 | -6.44 | 75.6* | i
COCn1c(-c2ccc(OC)cc2)nc2ccccc21 | 17.9 | 92.3* | 0.07 | 16.0 | i
CCN(CC)c1nc(-c2ccccc2)ncc1S(=O)(=O)c1ccc(C)cc1 | 13.9 | / | -1.7 | 62.3* | i
Cc1cc(Cl)ccc1OC(C)C(=O)N1CCCN(C(=O)C(C)Oc2ccc(Cl)cc2C)CC1 (centres undefined) | 99.5* | i | -0.28 | 59.6* | i
O=C(CN1CCc2ccccc21)NC(=O)NC1CCCCC1 | / | / | -0.23 | / | /
Cc1nn(-c2cccc(C(F)(F)F)c2)c(=O)c2noc(C)c12 | / | / | -0.57 | / | /
CCCC(=O)N1CCN(c2ccc(NC(=O)c3ccc([N+](=O)[O-])o3)cc2Cl)CC1 | 100.7* | / | 0.26 | 85.6* | +
CN(C)c1ccnc(Nc2ccc(O)cc2)c1C#N | -6.7 | 35.7 | -0.01 | -2.5 | i
COc1ccc(N2CCN(C(=O)c3ccc(Br)cc3)CC2)c([N+](=O)[O-])c1 | -0.2 | / | -0.21 | 68.7* | i
Cc1ccc(C)c(Oc2coc3cc(OCC(=O)Nc4ccccc4C(C)C)ccc3c2=O)c1 | 3.7 | -27.3 | -0.51 | 1.7 | i
